# Rows were chosen to be rich in hits. Some 19% of all compounds tested hit in one or more screens of this group.
# DT40 TDP1 CPT: qHTS for Inhibitors of human tyrosyl-DNA phosphodiesterase 1 (TDP1): qHTS in cells in presence of CPT | chicken DT40 Tdp1-/-;hTDP1 cells + 20 nM CPT, ATP luminescence, 48 h | Potency, µM (titrated, usually from 46.2 µM), actives largely listed as inhibitors | AID 686979, 2013 | 420,000 tested, 12% active; note: nearly all actives have a fitted effect of over 55% in size
#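 Chicken DT40 Tdp1-/- cells stably complemented with human TDP1 were seeded at 400 cells/well in medium containing 20 nM camptothecin, exposed to pin-transferred compounds, and grown at 37 °C for at least 48 hr. Viability was read as ATP luminescence.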
# KB-3-1 cytotox: qHTS assay for MDR1-selective chemotherapeutics: Primary screen using the parental adenocarcinoma cell KB-3-1; KB-3-1 viability, CellTiter-Glo ATP luminescence, 72 h; Potency, µM (highest dose often 46.1 µM), most hits filed as cytotoxic; 400,000 tested, 1.4% active; AID 1347075, 2019; note: nearly all actives have a fitted effect of over 60% in size
#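 Parental KB-3-1 adenocarcinoma cells in phenol-red-free DMEM with 10% FBS were pin-treated with compounds at several concentrations, incubated 72 h at 37 °C, and viability read by CellTiter-Glo luminescence; concentration-effect curves were fitted after normalization.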
# HT1080-NT tox: qHTS for induction of synthetic lethality in tumor cells producing 2HG: qHTS for the HT-1080-NT fibrosarcoma cell line | HT-1080-NT fibrosarcoma viability, CellTiter-Glo ATP luminescence, 48 h | Potency, µM (doses to about 46.1 µM), actives largely listed as cytotoxic | 360,000 tested, 1.6% active | AID 686970, 2013;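 note: NT is the 2HG producing partner of a matched IDH1 knockdown line; nearly all actives have a fitted effect of over 55% in size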
#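 A 48-hour cytotoxicity screen used HT-1080-NT cells plated 2 hours before compound delivery. ATP-based CellTiter-Glo luminescence measured viability, normalized to DMSO and no-cell controls.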
# HT1080 IDH1KD tx: qHTS for induction of synthetic lethality in tumor cells producing 2HG: qHTS for the HT-1080-IDH1KD cell line | Potency, µM (titrated, usually from 46.1 µM), hits mostly cytotoxic | AID 686971, 2013 | HT-1080 IDH1 knockdown viability, ATP luminescence, 48 h | 360,000 tested, 2% active
#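 IDH1KD HT-1080 cells, 750/well, RPMI + 5% FBS; compound pinned after 2 h settling; 48 h, 37 °C; CellTiter-Glo luminescence; % activity normalised to DMSO and no-cell wells; curves fitted, classed by r2 and efficacy.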
# TDP1 cell noCPT: qHTS for Inhibitors of human tyrosyl-DNA phosphodiesterase 1 (TDP1): qHTS in cells in absence of CPT. DT40 Tdp1-/- hTDP1 cells, no CPT, ATP luminescence, 48 h. Potency, µM (series often up to 46.2 µM), hits mostly inhibitors. 420,000 tested, 15% active. AID 686978, 2013; note: nearly all actives have a fitted effect of over 55% in size
#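 Camptothecin absent (DMSO only). Human TDP1-complemented DT40 knockout cells, 400 cells/well, 37 °C for minimum 48 hr; ATP measured via CellTiter-Glo, 30 min dark incubation, luminescence.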
# KB-V1 MDR tox: qHTS assay for MDR1-selective chemotherapeutics: Primary screen using the drug-selected MDR subline cells KB-V1. 400,000 tested, 3.4% active. KB-V1 MDR cells viability, CellTiter-Glo, 72 h. Potency, µM (titrated, usually from 46.1 µM), most hits filed as cytotoxic; note: nearly all actives have a fitted effect of over 60% in size
#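 KB-V1, DMEM (no phenol red) + 10% FBS; cpd pin-transferred, titration series; 72 h, 37 degrees C; CellTiter-Glo, luminescence. Data normalized, curve-fit.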
# Hits are given with their value; - = inactive; ? = inconclusive; . = no result given. Calls come from the whole dose curve; as a rule, active = well fitted curve in the direction sought with a large enough effect; inconclusive = small, poorly fitted or top-dose-only effect, or another doubt; inactive = no such curve, though single readings can be large; an effect the other way counts as inactive or inconclusive.
SMILES,DT40 TDP1 CPT,KB-3-1 cytotox,HT1080-NT tox,HT1080 IDH1KD tx,TDP1 cell noCPT,KB-V1 MDR tox
CC1(C(=O)NS(=O)(=O)c2cccc(C#N)c2)CCN1C(=O)C1(c2ccc(Cl)cc2)CCC1 (stereo not given),-,-,-,-,-,-
CC(c1nccs1)N(C)C(=O)c1cn(Cc2cccc3ccccc23)nn1 (stereo not given),-,-,-,-,-,-
Cn1c(=S)c2[nH]c(SCc3cccnc3)nc2n(C)c1=O,?,-,-,-,?,16µM
O=C1/C(=C\c2ccc(O)c(O)c2)C(c2ccccc2)=NN1c1ccccc1,?,-,-,-,21µM,-
CC(C)c1ccc(NC(=O)N2CCN(c3ccc(Cl)c(Cl)c3)CC2)cc1,?,.,.,.,0.92µM,.
O=C1c2ccccc2C2=Nc3ccccc3SC(c3ccc(Cl)cc3)C12 (stereo not given),?,-,?,?,?,-
Cc1oc(-c2cccc(Cl)c2)nc1CN1CCCC(C(=O)NCc2ccc(Cl)cc2)C1 (stereo not given),8.2µM,-,.,.,7.3µM,-
CCOC(=O)C(=CNc1ccc(N2CCOCC2)cc1)C(=O)OCC,?,-,-,-,16µM,-
CCOc1ccc(N(C)S(=O)(=O)c2ccc(-c3cc(C)no3)s2)cc1,3.7µM,5.8µM,12µM,7.3µM,4.1µM,?
COc1ccc(C(=O)Nc2cccc(C(=O)Nc3cc(C)ccn3)c2)cc1,?,-,-,-,21µM,-
CCc1nnc2c3ccccc3nc(Nc3cc(C)cc(C)c3)n12,6.51µM,-,.,.,3.66µM,-
CC1CCC(NC(=O)C2(C)Cc3ccccc3C(=O)N2Cc2ccccc2Cl)CC1 (stereo not given),?,.,.,.,23.1µM,.
N#CC1=C2SCN(Cc3ccccc3)CN2C(=O)CC1c1ccccc1F (stereo not given),-,-,-,-,-,-
CN1c2ccccc2C(C)(C)C12C=Nc1c(ccc3ccccc13)O2 (stereo not given),-,-,-,-,-,-
Cc1ccc(NC(=O)C(=O)NCC(c2cccnc2)N2CCc3ccccc3C2)cc1 (stereo not given),20.6µM,-,.,.,16.4µM,-
CCOc1ccc(N2C(=O)/C(=C/c3cccs3)N(CC(=O)OC)C2=S)cc1,-,-,-,?,-,-
CC(=O)c1ccc(S(=O)(=O)N(C)CCCC(=O)N2CCN(c3ncccn3)CC2)cc1,-,-,-,-,?,?
Cc1cc(C)cc(Nc2cc(C(=O)NC3CCCCC3)c3ccccc3n2)c1,?,-,.,.,?,-
CS(=O)(=O)N1CCc2cc(S(=O)(=O)NCc3ccccc3Cl)ccc21,-,-,.,.,-,-
CCOc1ccc(-c2nc(-c3ccccc3)c(-c3ccccc3)[nH]2)cc1OCC,21µM,-,.,.,18µM,-
CN1CCN(c2ncnc3c2cnn3-c2cccc(Cl)c2)CC1,16µM,-,.,.,16µM,?
O=C(NCCc1c[nH]c2ccccc12)C(=O)NCC(c1cccnc1)N1CCN(c2ccccc2)CC1 (stereo not given),18.4µM,-,-,-,16.4µM,-
COCCCNC(=O)C1CCN(C(=O)c2ccc(-n3ccc4ccccc43)s2)CC1,18.4µM,-,.,.,16.4µM,-
COc1ccc(-c2noc(-c3ccc(NCc4ccc(C)cc4)c([N+](=O)[O-])c3)n2)cc1OC,-,-,.,.,-,-
COc1ccccc1OCCNC(=O)c1ccco1,-,-,-,-,-,-
